Among the data in PubChem BioAssay (NCATS) are Potency values, retold here.

SMILES strings stand for the structures. Results filed as inconclusive are left out. Entries that show only a call come without a potency. Calls of active or inactive are those of the source. Calls come from the whole dose curve; as a rule, active = well fitted inhibition curve with a large enough effect in the repeat runs; inconclusive = weak or mixed curves; inactive = no such curve, though single readings can be large or run the other way.

Chain of Cytochrome P450 2C9 (Homo sapiens) (P11712 whole entry, looked up): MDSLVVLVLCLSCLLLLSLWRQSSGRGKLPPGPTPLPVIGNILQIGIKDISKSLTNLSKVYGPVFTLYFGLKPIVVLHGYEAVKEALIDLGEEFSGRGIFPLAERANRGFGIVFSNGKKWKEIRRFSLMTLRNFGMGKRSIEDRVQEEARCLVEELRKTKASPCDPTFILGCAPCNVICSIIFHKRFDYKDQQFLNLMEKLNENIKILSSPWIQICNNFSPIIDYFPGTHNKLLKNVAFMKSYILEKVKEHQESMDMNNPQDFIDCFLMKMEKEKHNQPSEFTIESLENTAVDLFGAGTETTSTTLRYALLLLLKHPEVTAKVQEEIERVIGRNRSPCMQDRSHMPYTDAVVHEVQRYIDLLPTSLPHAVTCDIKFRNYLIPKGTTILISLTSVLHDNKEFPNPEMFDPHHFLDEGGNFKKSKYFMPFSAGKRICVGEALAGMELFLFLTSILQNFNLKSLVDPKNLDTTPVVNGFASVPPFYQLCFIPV

The target of the first experiment is Cytochrome P450 3A4 (Homo sapiens) (UniProt P08684). Put plainly: Cytochrome P450 family 3 subfamily A member 4 (CYP3A4) small molecule antagonists: luciferase qHTS assay (AID 1645841). Note: nearly all actives have a fitted effect of over 45% in size. The note with it: P450-Glo CYP3A4 enzyme assay, luciferin luminescence; series mostly up to 57.4 µM. In short, it runs like this: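 P450-Glo CYP3A4 enzyme with proluciferin substrate preincubated 10 min with compound at room temperature, then NADPH regeneration 1 h. Luciferin detection reagent added for 20 min; luminescence recorded. Ketoconazole positive control.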
Chain of Cytochrome P450 3A4 (Homo sapiens) (P08684 whole entry, looked up): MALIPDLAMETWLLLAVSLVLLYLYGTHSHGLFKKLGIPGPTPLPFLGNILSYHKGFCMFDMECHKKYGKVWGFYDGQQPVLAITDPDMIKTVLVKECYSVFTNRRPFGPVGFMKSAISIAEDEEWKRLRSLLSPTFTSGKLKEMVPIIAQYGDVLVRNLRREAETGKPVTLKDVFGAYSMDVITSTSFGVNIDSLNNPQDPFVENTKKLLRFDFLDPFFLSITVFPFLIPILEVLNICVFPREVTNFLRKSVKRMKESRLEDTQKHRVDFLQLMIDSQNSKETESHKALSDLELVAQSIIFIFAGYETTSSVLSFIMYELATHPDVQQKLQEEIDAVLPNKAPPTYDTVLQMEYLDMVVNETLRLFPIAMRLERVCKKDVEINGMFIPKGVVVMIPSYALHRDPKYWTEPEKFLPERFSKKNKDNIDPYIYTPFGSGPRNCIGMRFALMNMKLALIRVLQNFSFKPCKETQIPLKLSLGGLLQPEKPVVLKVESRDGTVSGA
On to `Nc1nc(N)nc(NC2CC2)n1`, for which the Potency entry was “inactive”.

With `C[C@]12CCC(=O)C=C1CC[C@@H]1[C@@H]2CC[C@]2(C)C(=O)CC[C@@H]12`, the Potency entry is “inactive”.

`O=P1(N(CCCl)CCCl)NCCCO1` (stereo not given): the Potency result was “inactive”. Regarding `COc1cccc([C@@]2(O)CCCC[C@@H]2CN(C)C)c1`, the Potency entry was “inactive”.

The next experiment has as its target Cytochrome P450 2C9 (Homo sapiens) (UniProt P11712). Nature of the experiment: Cytochrome P450 family 2 subfamily C member 9 (CYP2C9) small molecule antagonists: luciferase biochemical (cell-free) qHTS assay (AID 1645842). Note: nearly all actives have a fitted effect of over 55% in size. Note: potency is the fitted concentration of half-maximal effect. The note with it: P450-Glo CYP2C9 enzyme assay, luciferin luminescence; series mostly up to 57.4 µM. In outline: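 P450-Glo CYP2C9 system: proluciferin substrate with enzyme in mix containing 0.4% BSA, 10 min at room temperature, then NADPH regeneration solution added and incubated 1 h at 37C. Detection reagent stopped reaction; luminescence read after 20 min as RLU.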
(In qHTS, concentration-response curves come from the screen itself.)
`Nc1nc(N)nc(NC2CC2)n1`: the Potency result was “inactive”.

On to `O=c1[nH]oc2c1CCNC2`, for which the Potency result was “inactive”.

For the molecule `COc1c2c(cc3c1OCO3)CCN(C)C2`, the Potency entry is “inactive”. On the same count and under the same terms, in the case of `NC1=NC(=O)C(c2ccccc2)O1` (stereo not given) it was “inactive”; in that of `CCCOC(=O)c1cncn1C(C)c1ccccc1` (stereo not given), 13.8 µM (active).

`CC(C)=CC1C(C(=O)OCN2C(=O)C3=C(CCCC3)C2=O)C1(C)C` (stereo not given): the Potency was 8.71 µM (active). Take `CCC1(c2ccc(N)cc2)CCC(=O)NC1=O` (stereo not given): the Potency result was “inactive”. As to `CCN[C@@H](C)Cc1cccc(C(F)(F)F)c1`, the Potency result was “inactive”. Still for that read-out and setting: next, `CNCC(=O)c1ccc(O)c(O)c1`: “inactive”. For `C[C@]12CCC(=O)C=C1CC[C@@H]1[C@@H]2CC[C@]2(C)C(=O)CC[C@@H]12`, the Potency result was “inactive”. As to `COc1cccc2c1C(=O)c1c(O)c3c(c(O)c1C2=O)C[C@@](O)(C(=O)CO)CC3OC1CC(N2CCOC(OC)C2)C(O)C(C)O1` (stereo not given in full), the Potency was 3.47 µM (active). For `CCCCCCC(=O)CCCCCC/C=C/C[C@@H](O)[C@H](O)[C@@](N)(CO)C(=O)O`, the Potency entry is “inactive”. Still for that read-out and setting: next, `CCN[C@H](C)Cc1cccc(C(F)(F)F)c1`: “inactive”. Consider `O=P1(N(CCCl)CCCl)NCCCO1` (stereo not given), for which the Potency entry was “inactive”. As for `C[C@]12CCC(=O)C=C1CC[C@@H]1[C@H]3CC[C@](C)(O)[C@@]3(C)CC[C@@H]12`, the Potency is 42.6 µM (active). As to `COc1cccc([C@@]2(O)CCCC[C@@H]2CN(C)C)c1`, the Potency result is “inactive”. `NNc1ccccc1`: the Potency result was “inactive”. Same read-out and setting: in the case of `CC(Cc1ccccc1)N(C)Cc1ccco1` (stereo not given) it was “inactive”. Still for that read-out and setting: next, `O=C1c2ccccc2C(=O)C1C(=O)C(c1ccccc1)c1ccccc1`: 0.384 µM (active); `C#C[C@]1(O)CC[C@H]2[C@@H]3CCC4=CC(=O)CC[C@]4(C)[C@H]3CC[C@@]21C`: “inactive”; `CCC1(c2ccccc2)C(=O)N(COC)C(=O)N(COC)C1=O`: “inactive”. For the molecule `COC(=O)C(Cl)C(=O)OC`, the Potency entry is “inactive”. For `C[C@]12CCC(=O)C=C1CC[C@@H]1[C@@H]2CC[C@@]2(C)[C@H]1CC[C@]2(C)O`, the Potency result is “inactive”.

With `CCN(CCO)CCn1c(Cc2ccccc2)nc2c1c(=O)n(C)c(=O)n2C`, the Potency result was “inactive”.

Turning to `O=C(CCCN1CCC2(CC1)C(=O)NCN2c1ccccc1)c1ccc(F)cc1`, the Potency entry is “inactive”. `O=C(N/N=C/c1ccc([N+](=O)[O-])o1)c1cc([N+](=O)[O-])cc([N+](=O)[O-])c1O`: the Potency entry was “inactive”. Same read-out and setting: next, `C=CCN1C[C@H](C)N([C@H](c2ccc(C(=O)N(CC)CC)cc2)c2cccc(OC)c2)C[C@H]1C`: “inactive”; `C[C@H]1[C@@H]2Cc3ccc(O)cc3[C@@]1(C)CCN2C`: “inactive”; `ClCCN1CCCC1`: “inactive”. The same measure, in the same setting: in the case of `CN1CCC(O)(c2ccc(F)cc2)C(C(=O)c2ccc(F)cc2)C1` (stereo not given) it was “inactive”; in that of `NCCc1ccc(O)cc1`, “inactive”.
